Source: PubChem BioAssay AID1159580 (chemical genetic matrix, 2015)
Out of some 5,500 compounds screened, about 2,000 (36%) were called active. About 18% were inconclusive and are not listed. The list shows a part of the results. Unmarked numbers belong to inactive results. Cut-off read from the data, not from the text of the source: active = normalized growth mostly below about 0.91 (no sharp cut-off); inconclusive = no clear call, values can overlap the other calls; inactive = mostly above about 0.92.

Assay: chemical genetic growth profiling, strain panel (AID 1159580);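 note: tested at 20 µM; growth read once vehicle control cultures reached saturation at 30 °C; 1 = growth at the plate median or of vehicle wells; lower values mean less growth of the strain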
Conditions: growth OD
[1] = S. cerevisiae deletion strains, locus YAL013W, strain DEP1, stronger effect = lower value
[2] = S. cerevisiae deletion strains, locus YGR078C, strain PAC10, stronger effect = lower value
[3] = S. cerevisiae deletion strains, locus YGR229C, strain SMI1, stronger effect = lower value
[4] = S. cerevisiae deletion strains, locus YJR075W, strain HOC1, stronger effect = lower value
[5] = S. cerevisiae deletion strains, locus YMR307W, strain GAS1, stronger effect = lower value
[6] = S. cerevisiae deletion strains, locus YNL128W, strain TEP1, stronger effect = lower value
[7] = S. cerevisiae deletion strains, locus YNL153C, strain GIM3, stronger effect = lower value
[8] = S. cerevisiae deletion strains, locus YNL322C, strain KRE1, stronger effect = lower value
[9] = S. cerevisiae deletion strains, locus YPL055C, strain LGE1, stronger effect = lower value
[10] = S. cerevisiae deletion strains, locus YPL241C, strain CIN2, stronger effect = lower value
[11] = S. cerevisiae deletion strains, locus YAL040C, strain CLN3, stronger effect = lower value
[12] = S. cerevisiae deletion strains, locus YCL061C, strain MRC1 (second series), stronger effect = lower value
[13] = S. cerevisiae deletion strains, locus YDR363W, strain ESC2, stronger effect = lower value
[14] = S. cerevisiae deletion strains, locus YER002W, strain NOP16, stronger effect = lower value
[15] = S. cerevisiae deletion strains, locus YNL175C, strain NOP13, stronger effect = lower value
[16] = S. cerevisiae deletion strains, locus YNL197C, strain WHI3, stronger effect = lower value
[17] = S. cerevisiae deletion strains, locus YNL224C, strain SQS1, stronger effect = lower value
[18] = S. cerevisiae deletion strains, locus YOR083W, strain WHI5 (second series), stronger effect = lower value

## CC(=O)C1CCC2C3CC(=O)C4=CC(=O)CCC4(C)C3CCC12C (stereo unspecified)
[1]
  normalized growth: 0.971
S. cerevisiae deletion strains, locus YBR021W, strain FUR4, stronger effect = lower value
  normalized growth: 0.995
S. cerevisiae deletion strains, locus YBR229C, strain ROT2, stronger effect = lower value
  normalized growth: 0.955
S. cerevisiae deletion strains, locus YCL029C, strain bik1, stronger effect = lower value
  normalized growth: 0.972
S. cerevisiae deletion strains, locus YDL035C, strain GPR1, stronger effect = lower value
  normalized growth: 0.971
S. cerevisiae deletion strains, locus YDL074C, strain BRE1, stronger effect = lower value
  normalized growth: 0.875
S. cerevisiae deletion strains, locus YDL101C, strain DUN1, stronger effect = lower value
  normalized growth: 0.935
S. cerevisiae deletion strains, locus YDL134C, strain PPH21, stronger effect = lower value
  normalized growth: 0.976
S. cerevisiae deletion strains, locus YDL185W, strain tfp1, stronger effect = lower value
  normalized growth: 0.946
S. cerevisiae deletion strains, locus YDL192W, strain arf1, stronger effect = lower value
  normalized growth: 0.982
S. cerevisiae deletion strains, locus YDR101C, strain arx1, stronger effect = lower value
  normalized growth: 0.99
S. cerevisiae deletion strains, locus YDR150W, strain NUM1, stronger effect = lower value
  normalized growth: 0.95
S. cerevisiae deletion strains, locus YDR162C, strain NBP2, stronger effect = lower value
  normalized growth: 0.866
S. cerevisiae deletion strains, locus YDR318W, strain mcm21, stronger effect = lower value
  normalized growth: 0.996
S. cerevisiae deletion strains, locus YDR388W, stronger effect = lower value
  normalized growth: 0.983
S. cerevisiae deletion strains, locus YDR502C, strain sam2, stronger effect = lower value
  normalized growth: 0.95
S. cerevisiae deletion strains, locus YEL061C, strain CIN8, stronger effect = lower value
  normalized growth: 0.981
S. cerevisiae deletion strains, locus YER110C, stronger effect = lower value
  normalized growth: 0.971
S. cerevisiae deletion strains, locus YER155C, strain BEM2, stronger effect = lower value
  normalized growth: 1
S. cerevisiae deletion strains, locus YER167W, strain BCK2, stronger effect = lower value
  normalized growth: 0.995
S. cerevisiae deletion strains, locus YGL078C, strain dbp3, stronger effect = lower value
  normalized growth: 0.979
S. cerevisiae deletion strains, locus YGL086W, strain mad1, stronger effect = lower value
  normalized growth: 1.01
S. cerevisiae deletion strains, locus YGL248W, strain PDE1, stronger effect = lower value
  normalized growth: 0.967
[2]
  normalized growth: 0.928
S. cerevisiae deletion strains, locus YGR135W, strain pre9, stronger effect = lower value
  normalized growth: 0.926
[3]
  normalized growth: 1.03
S. cerevisiae deletion strains, locus YGR252W, strain gcn5, stronger effect = lower value
  normalized growth: 1.02
S. cerevisiae deletion strains, locus YHR030C, strain SLT2, stronger effect = lower value
  normalized growth: 0.995
S. cerevisiae deletion strains, locus YHR079C, strain IRE1 (second series), stronger effect = lower value
  normalized growth: 0.984
S. cerevisiae deletion strains, locus YHR094C, strain hxt1, stronger effect = lower value
  normalized growth: 0.982
S. cerevisiae deletion strains, locus YHR129C, strain ARP1, stronger effect = lower value
  normalized growth: 0.985
S. cerevisiae deletion strains, locus YHR200W, strain rpn10, stronger effect = lower value
  normalized growth: 0.982
S. cerevisiae deletion strains, locus YIL066C, strain RNR3, stronger effect = lower value
  normalized growth: 0.948
S. cerevisiae deletion strains, locus YIL073C, strain SPO22, stronger effect = lower value
  normalized growth: 0.99
S. cerevisiae deletion strains, locus YIL125W, strain kgd1, stronger effect = lower value
  normalized growth: 0.983
S. cerevisiae deletion strains, locus YIR030C, strain dcg1, stronger effect = lower value
  normalized growth: 0.982
S. cerevisiae deletion strains, locus YJL095W, strain BCK1, stronger effect = lower value
  normalized growth: 0.965
S. cerevisiae deletion strains, locus YJL134W, strain LCB3, stronger effect = lower value
  normalized growth: 0.975
S. cerevisiae deletion strains, locus YJL168C, strain set2, stronger effect = lower value
  normalized growth: 0.978
S. cerevisiae deletion strains, locus YJL187C, strain SWE1 (second series), stronger effect = lower value
  normalized growth: 0.931
S. cerevisiae deletion strains, locus YJR043C, strain POL32, stronger effect = lower value
  normalized growth: 1.01
[4]
  normalized growth: 0.953
S. cerevisiae deletion strains, locus YKL009W, strain mrt4, stronger effect = lower value
  normalized growth: 0.968
S. cerevisiae deletion strains, locus YKL068W, stronger effect = lower value
  normalized growth: 0.982
S. cerevisiae deletion strains, locus YKL085W, strain MDH1 (second series), stronger effect = lower value
  normalized growth: 0.943
S. cerevisiae deletion strains, locus YKL085W, strain MDH1, stronger effect = lower value
  normalized growth: 0.943
S. cerevisiae deletion strains, locus YKL190W, strain CNB1, stronger effect = lower value
  normalized growth: 0.964
S. cerevisiae deletion strains, locus YKR001C, strain vps1, stronger effect = lower value
  normalized growth: 0.971
S. cerevisiae deletion strains, locus YLR039C, strain RIC1, stronger effect = lower value
  normalized growth: 0.735
S. cerevisiae deletion strains, locus YLR058C, strain SHM2, stronger effect = lower value
  normalized growth: 0.971
S. cerevisiae deletion strains, locus YLR102C, strain apc9, stronger effect = lower value
  normalized growth: 0.971
S. cerevisiae deletion strains, locus YLR262C, strain YPT6, stronger effect = lower value
  normalized growth: 0.749
S. cerevisiae deletion strains, locus YLR268W, strain sec22, stronger effect = lower value
  normalized growth: 0.928
S. cerevisiae deletion strains, locus YLR330W, strain CHS5, stronger effect = lower value
  normalized growth: 0.989
S. cerevisiae deletion strains, locus YLR342W, strain FKS1 (second series), stronger effect = lower value
  normalized growth: 1.01
S. cerevisiae deletion strains, locus YLR371W, strain rom2, stronger effect = lower value
  normalized growth: 0.986
S. cerevisiae deletion strains, locus YLR418C, strain cdc73, stronger effect = lower value
  normalized growth: 0.862
S. cerevisiae deletion strains, locus YML016C, strain PPZ1, stronger effect = lower value
  normalized growth: 0.979
S. cerevisiae deletion strains, locus YML032C, strain rad52, stronger effect = lower value
  normalized growth: 1.01
S. cerevisiae deletion strains, locus YML124C, strain tub3, stronger effect = lower value
  normalized growth: 0.998
S. cerevisiae deletion strains, locus YMR078C, strain ctf18, stronger effect = lower value
  normalized growth: 0.968
S. cerevisiae deletion strains, locus YMR223W, strain ubp8, stronger effect = lower value
  normalized growth: 1
S. cerevisiae deletion strains, locus YMR263W, strain SAP30, stronger effect = lower value
  normalized growth: 0.936
[5]
  normalized growth: 1.01
S. cerevisiae deletion strains, locus YNL067W, strain RPL9B, stronger effect = lower value
  normalized growth: 0.936
[6]
  normalized growth: 0.924
[7]
  normalized growth: 0.922
S. cerevisiae deletion strains, locus YNL233W, strain BNI4, stronger effect = lower value
  normalized growth: 0.972
S. cerevisiae deletion strains, locus YNL250W, strain rad50, stronger effect = lower value
  normalized growth: 0.948
S. cerevisiae deletion strains, locus YNL271C, strain bni1, stronger effect = lower value
  normalized growth: 0.983
S. cerevisiae deletion strains, locus YNL298W, strain CLA4, stronger effect = lower value
  normalized growth: 0.968
S. cerevisiae deletion strains, locus YNL307C, strain MCK1, stronger effect = lower value
  normalized growth: 0.971
[8]
  normalized growth: 0.977
S. cerevisiae deletion strains, locus YNR052C, strain pop2, stronger effect = lower value
  normalized growth: 0.989
S. cerevisiae deletion strains, locus YOL006C, strain TOP1, stronger effect = lower value
  normalized growth: 0.846
S. cerevisiae deletion strains, locus YOL012C, strain htz1
  normalized growth: 0.923
S. cerevisiae deletion strains, locus YOL147C, strain pex11, stronger effect = lower value
  normalized growth: 0.99
S. cerevisiae deletion strains, locus YOR061W, strain CKA2, stronger effect = lower value
  normalized growth: 0.942
S. cerevisiae deletion strains, locus YOR069W, strain VPS5, stronger effect = lower value
  normalized growth: 0.975
S. cerevisiae deletion strains, locus YOR136W, strain idh2, stronger effect = lower value
  normalized growth: 0.984
S. cerevisiae deletion strains, locus YOR144C, strain elg1, stronger effect = lower value
  normalized growth: 0.988
S. cerevisiae deletion strains, locus YOR184W, strain ser1, stronger effect = lower value
  normalized growth: 0.959
S. cerevisiae deletion strains, locus YOR316C, strain cot1, stronger effect = lower value
  normalized growth: 0.968
[9]
  normalized growth: 0.852
[10]
  normalized growth: 0.974
S. cerevisiae deletion strains, locus YPR119W, strain clb2, stronger effect = lower value
  normalized growth: 0.99
S. cerevisiae deletion strains, locus YPR141C, strain kar3, stronger effect = lower value
  normalized growth: 0.957
S. cerevisiae deletion strains, locus YPR163C, strain tif3, stronger effect = lower value
  normalized growth: 0.967
S. cerevisiae deletion strains, locus YPR167C, strain met16, stronger effect = lower value
  normalized growth: 0.979
S. cerevisiae deletion strains, strain wtn01, stronger effect = lower value
  normalized growth: 0.951
S. cerevisiae strains, strain wild type, stronger effect = lower value
  normalized growth: 0.972

## CC(=O)[C@H]1CC[C@H]2[C@@H]3CCC4=CC(=O)CC[C@]4(C)[C@H]3CC[C@]12C
[1]
  normalized growth: 0.994
[11]
  normalized growth: 0.992
[12]
  normalized growth: 1
[13]
  normalized growth: 1.01
[14]
  normalized growth: 0.973
[2]
  normalized growth: 0.998
[3]
  normalized growth: 1.17 [resistant] (active)
[4]
  normalized growth: 0.99
[5]
  normalized growth: 0.979
[15]
  normalized growth: 0.991
[16]
  normalized growth: 0.986
[17]
  normalized growth: 0.992
[18]
  normalized growth: 1.01
[9]
  normalized growth: 0.99
[10]
  normalized growth: 0.995

## C/C=C1\C(=O)CC2C3CCC4=CC(=O)CC[C@]4(C)C3CC[C@]12C (stereo partly specified)
[1]
  normalized growth: 0.978
[11]
  normalized growth: 0.975
[12]
  normalized growth: 1
[13]
  normalized growth: 0.996
[14]
  normalized growth: 0.974
[2]
  normalized growth: 0.924
[5]
  normalized growth: 1.01
[6]
  normalized growth: 0.938
[7]
  normalized growth: 0.774 (active)
[15]
  normalized growth: 0.956
[16]
  normalized growth: 0.978
[17]
  normalized growth: 0.99
[8]
  normalized growth: 1.01
[18]
  normalized growth: 0.743 (active)
[9]
  normalized growth: 0.992
